Molecules are shown by their SMILES. Counter-ions that a name gives are not always drawn. ± gives the standard deviation of the averaged measurements.
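Also: End-point A600 read in BHI broth at 37 °C with 2% DMSO, inhibition computed as (1 − OD with compound plus ceftriaxone ÷ OD with ceftriaxone only) × 100.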

This assay relates to Listeria monocytogenes 10403S. Description: growth inhibition relative to ceftriaxone-alone control; higher = stronger potentiation of ceftriaxone growth inhibition. Particulars: 10 µM; ceftriaxone 1 ug/ml; 12 h.
On to `Cc1cc(Nc2cc(N3CCN(C)CC3)nc(Sc3ccc(NC(=O)C4CC4)cc3)n2)n[nH]1` [VX-680 (MK-0457, Tozasertib)], for which the growth inhibition worked out at 52.7 ± 17%.

On to `Clc1ccc(CNc2nccc(-c3cnn4ncccc34)n2)cc1`, for which the growth inhibition was -1.66 ± 1.6%.

With `CCC(=O)Nc1ccc(C)c(-c2ccc(C(=O)NCC3CC3)cc2)c1`, the growth inhibition was -2.46 ± 1.9%.

For `COc1cc(Nc2c(C#N)cnc3cc(OCCCN4CCN(C)CC4)c(OC)cc23)c(Cl)cc1Cl` [Bosutinib (SKI-606)], the growth inhibition was found to be 72.2 ± 1.1%.

`CCn1nnc2c(N3CCOCC3)nc(-c3ccc(NC(=O)Nc4ccc(C(=O)N5CCN(C)CC5)cc4)cc3)nc21`: the growth inhibition came out at 20.2 ± 19%.

For `CC1=C(C(=O)Nc2ccc3[nH]ncc3c2)C(c2ccc(Cl)c(Cl)c2)CC(=O)N1` (stereo not drawn), the growth inhibition is -13 ± 9.9%.

As to `COc1cccc(-n2nc(C)c3c(N/N=C(\C)c4ccncc4)ncnc32)c1`, the growth inhibition was -12.5 ± 20%.

For `CCN(CC)CCNC(=O)c1c(C)[nH]c(/C=C2\C(=O)Nc3ccc(F)cc32)c1C` [Sunitinib Malate (Sutent)], the growth inhibition was determined as 73.6 ± 12%.

With `COc1cc(OC)c(/C=C/S(=O)(=O)Cc2ccc(OC)c(NCC(=O)O)c2)c(OC)c1`, the growth inhibition stood at 4.69 ± 0.45%.

As for `FC(F)(F)c1cccc(-c2nn3ncccc3c2-c2ccnc(Nc3ccc4c(c3)OCCO4)n2)c1`, the growth inhibition was -5.79 ± 1.8%.

As for `Fc1ccc(-c2ncn(C3CCNCC3)c2-c2ccnc(Oc3ccc(F)c(F)c3)n2)cc1`, the growth inhibition was 10.7 ± 16%.

As for `Nc1nc(-c2cccc(Cl)c2)c(-c2ccc3ncccc3n2)s1`, the growth inhibition was -7.03 ± 7.3%.

Regarding `COc1ccc2ncn(-c3cc(O[C@H](C)c4ccccc4Cl)c(C(N)=O)s3)c2c1`, the growth inhibition came to 1.82 ± 0.29%.

On to `Cc1cccc(-c2n[nH]cc2-c2ccc3ncccc3n2)n1`, for which the growth inhibition was -9.12 ± 7.3%.

As to `CCS(=O)(=O)c1cccc(-c2cc(C(=O)NC3CCN(C)CC3)c(C)c3[nH]c4ncc(C)cc4c23)c1`, the growth inhibition came to 31.1 ± 6.9%.

As for `Nc1nccc(-c2c(-c3ccc(F)cc3)ncn2CCCN2CCOCC2)n1`, the growth inhibition was -1.02 ± 0.073%.

With `Cc1ccc2c(-c3ccnc(Nc4ccccc4)n3)c(-c3ccc(F)cc3)nn2n1`, the growth inhibition is -6.27 ± 1.4%.

With `Nc1nonc1-c1nc2cnccc2n1C1CCCCC1`, the growth inhibition was 12.4 ± 3.9%.

For `CN1CC[C@H](c2c(O)cc(O)c3c(=O)cc(-c4ccccc4Cl)oc23)[C@H](O)C1` [Flavopiridol HCl], the growth inhibition amounted to 10.3 ± 6.8%.

As for `Cc1cc(Nc2cc(CN3CCOCC3)c3nc(C)c(Cc4ccc(Cl)cc4F)n3n2)n[nH]1`, the growth inhibition came to 12 ± 6.8%.

On to `COc1cc2ncnc(Nc3cccc(Cl)c3)c2cc1OC` [AG-1478 (Tyrphostin AG-1478)], for which the growth inhibition was found to be 31.5 ± 11%.

For the compound `CC(=O)Nc1nc(C)c(-c2ccc(Cl)c(S(=O)(=O)NCCO)c2)s1`, the growth inhibition amounted to 29.5 ± 2%.

Turning to `CCOc1cc2ncc(C#N)c(Nc3ccc(F)c(Cl)c3)c2cc1NC(=O)/C=C/CN(C)C` [Pelitinib (EKB-569)], the growth inhibition is 14.9 ± 10%.

With `NS(=O)(=O)c1ccc(Nc2ncc(-c3ccccc3)o2)cc1`, the growth inhibition amounted to 6.88 ± 6.9%.

For `CO[C@@H](C(=O)N1Cc2[nH]nc(NC(=O)c3ccc(N4CCN(C)CC4)cc3)c2C1)c1ccccc1`, the growth inhibition was determined as 45.2 ± 16%.

`CS(=O)(=O)CCNCc1ccc(-c2ccc3ncnc(Nc4ccc(OCc5ccccc5)c(Cl)c4)c3c2)o1`: the growth inhibition is -9.81 ± 12%.

`COc1ccccc1Nc1ncc(-c2ccccc2)o1`: the growth inhibition turned out to be 1.22 ± 3.5%.

Regarding `CCc1nccc2c1nc(-c1nonc1N)n2CC`, the growth inhibition is -8.48 ± 4.8%.

For `Fc1ccc(Nc2nccc(-c3c(-c4ccc(C(F)(F)F)cc4)nn4ncccc34)n2)cc1F`, the growth inhibition was -3.35 ± 4.4%.

As to `CCS(=O)(=O)Nc1ccc2c(c1)/C(=C(/Nc1ccc(CN3CCCCC3)cc1)c1ccccc1)C(=O)N2` [Hesperadin], the growth inhibition worked out at 19.3 ± 11%.

For the compound `COc1ccc2c(-c3ccnc(Nc4cccc(OC(F)(F)F)c4)n3)cnn2n1`, the growth inhibition is -7.53 ± 17%.

As to `Nc1nccc(-c2c(-c3ccc(F)cc3)ncn2C2CCC(O)CC2)n1` (stereo not drawn), the growth inhibition is -2.07 ± 1.6%.

On to `O=C(Nc1n[nH]c2cc(-c3cc(F)ccc3F)ccc12)C1CC1`, for which the growth inhibition was -0.453 ± 13%.

As for `CS(=O)(=O)N1CCN(Cc2cc3nc(-c4cccc5[nH]ncc45)nc(N4CCOCC4)c3s2)CC1`, the growth inhibition came to 25.2 ± 21%.

Take `Cc1[nH]c(/C=C2\C(=O)Nc3ccc(S(=O)(=O)N(C)c4cccc(Cl)c4)cc32)c(C)c1C(=O)N1CCN(C)CC1`: the growth inhibition was found to be 51.3 ± 11%.

Regarding `CCc1ccc(Oc2nccc(-c3c(-c4ccc(F)cc4)ncn3C3CCNCC3)n2)cc1`, the growth inhibition turned out to be 1.75 ± 23%.

For the compound `COc1ccc(-c2ccc3ncc4c(c3c2)n(-c2ccc(N3CCNCC3)c(C(F)(F)F)c2)c(=O)n4C)cn1`, the growth inhibition was 28.5 ± 9.7%.

As to `CCN1CCC(C(=O)Nc2n[nH]c3nnc(-c4cccc(F)c4F)cc23)CC1`, the growth inhibition is 0.339 ± 3.9%.

The values above are taken from the supplement of paper PMC5641865, “A screen for kinase inhibitors identifies antimicrobial imidazopyridine aminofurazans as specific inhibitors of the Listeria monocytogenes PASTA kinase PrkA” (The Journal of Biological Chemistry, 2017).
